From paper PMC5540273 (PLoS ONE, 2017)

Tests used:
AAK1 = conditions: concentration: 1 μM, replicates: in singlicate; n = 1
ABL1-nonphosphorylated = conditions: concentration: 1 μM, replicates: in singlicate; n = 1
ABL1-phosphorylated = conditions: concentration: 1 μM, replicates: in singlicate; n = 1
ABL2 = conditions: concentration: 1 μM, replicates: in singlicate; n = 1
YSK4 = system: T1, YSK4
T1 construct: gene MAP3K19

p38-alpha = system: T2, p38-alpha
T2 construct: gene MAPK14

YANK2 = system: T3, YANK2
T3 construct: gene STK32B
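Throughout, for %Inh: KINOMEscan kinase panel screen.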
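Throughout, for Kd: kd values determined as follow-up on hits from a single-replicate KINOMEscan panel screen.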

Compound	%Inh (AAK1) [%]	%Inh (ABL1-nonphosphorylated) [%]	%Inh (ABL1-phosphorylated) [%]	%Inh (ABL2) [%]	Kd (YSK4) [nM]	Kd (p38-alpha) [nM]	Kd (ZAK) [nM]	Kd (YANK2) [nM]
Cc1ccc(-c2ccc3c(ccc4sc5c(c43)NC[C@@H](C)N=C5N(C)C)n2)cn1	0	0	0	0	–	–	–	–
CCn1c(-c2nonc2N)nc2ccccc21 [SB-693162/GW549034]	29	53	27	0	10	–	–	–
Cc1ccccc1COc1cc(-n2cnc3cc(Cl)ccc32)sc1C(N)=O [GW813349]	2	9	14	13	–	–	–	–
COc1cccc(C2=C(Nc3cccc(C(=O)O)c3)C(=O)NC2=O)c1 [SB-390770]	3	0	0	6	–	–	–	–
Cc1cccc(-c2nc(Nc3ccc4c(cnn4C)c3)c3ccccc3n2)n1 [GW876731]	0	0	0	0	–	–	–	–
O=C(Nc1n[nH]c2cc(-c3ccccc3F)ccc12)C1CC1 [SB-733371]	9	46	21	9	200	–	–	–
CCC(=O)c1c(-c2ccccc2)c2cc(Cl)ccc2c(=O)n1Cc1cc(S(C)(=O)=O)n(CCC(C)(C)O)n1	25	6	3	9	–	–	–	–
CCC(=O)c1c(-c2ccccc2)c2cc(Cl)ccc2c(=O)n1Cc1cc(C(=O)NC2CC2)n(C)n1	20	20	0	9	–	–	–	–
CCc1nc(-c2cccc(C)c2)c(-c2ccncc2)s1	0	60	11	6	–	–	–	–
CCC(=O)c1c(-c2ccccc2)c2cc(Cl)ccc2c(=O)n1Cc1ccc(C(=O)O)cc1	0	30	0	15	–	–	–	–
Nc1n[nH]c2ncc(-c3ccccc3)cc12 [SB-517081]	36	0	18	17	–	–	–	–
COc1cc2ncn(-c3cc(OCc4ccncc4Br)c(C(N)=O)s3)c2cc1OC [GW854278]	17	15	0	5	–	–	–	–
COC(=O)c1c(-c2ccccc2)c2cc(Br)ccc2c(=O)n1Cc1ccc(S(C)(=O)=O)cc1	27	25	9	32	–	–	–	–
O=c1cc(N2CCOCC2)nc2n(Cc3ccc(F)c(Cl)c3)ccn12 [GSK2297099]	24	0	0	0	–	–	–	–
Cc1c(Cn2c(C)nn3c(=O)cc(N4CCO[C@H](C)C4)nc23)cccc1C(F)(F)F [GSK2373690]	0	0	2	24	–	–	–	–
CCS(=O)(=O)c1ccc(OC)c(Nc2ncc(-c3ccc(F)cc3)o2)c1.Cl [GW591947]	4	0	0	0	–	–	–	–
OCCCNc1nccc(-c2c(-c3cccc(C(F)(F)F)c3)nn3cc(C(F)(F)F)ccc23)n1 [GW630813]	0	0	0	0	–	1300	–	–
CN(C)c1cc(-c2ccc3c(N)n[nH]c3c2)nc(N)n1 [GSK2219329]	10	0	0	0	–	–	> 10000	–
Cn1c(=O)c(F)c(Nc2ccc(I)cc2F)c2c(=O)n(OC[C@H](O)CO)cnc21	10	54	41	3	–	–	–	–
O=C(Nc1ccc2c(c1)OCO2)NC1CCN(c2ccnc(NCc3ccc(F)cc3)n2)CC1 [GSK1379859]	0	0	0	0	–	–	–	–
Cl.NS(=O)(=O)c1cccc(Nc2cc(-c3ccc(F)cc3)n[nH]2)c1 [GW824645]	9	5	24	0	–	–	–	–
COc1ccc(Nc2nccc(N3CCC(NS(=O)(=O)c4ccc(NC(C)=O)cc4)C3)n2)cc1 (stereo not drawn) [GSK1379729]	0	0	0	20	–	> 10000	–	–
Nc1ncnc2c1ncn2-c1cccc2ccccc12 [SKF-97184]	0	46	26	0	–	–	–	> 10000
Nc1nc(-c2ccccc2F)c(-c2ccnc3ccccc23)s1 [GW560459]	12	0	0	3	–	240	–	–
O=C(Nc1n[nH]c2nc(-c3ccccc3)c(Cl)cc12)C1CC1 [SB-734909]	28	76	57	0	7700	–	–	–
